# Reference: the supplement of paper PMC8728848
# The full list was thinned out, with the strongest signals kept by preference.
# Legend:
# Assay in all cases: glycan array binding signal (z-score within array); higher = stronger binding
# Settings in all cases: glycan notation: IUPAC condensed, linker removed
# Gal3S6S(b1-4)GlcNAc = biological target: Gal3S6S(b1-4)GlcNAc
# Procedure, shortened: (§1)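 Arrays were curated from the Consortium for Functional Glycomics database, 3228 in total, and kept only where the protein sequence was available. Binding is expressed as a within-array Z-score. This score was averaged across arrays of the same protein sequence at different concentrations or buffers and across linkers, and negative values can be read as non-binding.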
# Gal6S(b1-4)GlcNAc6S = biological target: Gal6S(b1-4)GlcNAc6S
# Procedure, shortened: as §1
# [1] = biological target: Glc(a1-4)Glc(a1-4)Glc(a1-4)Glc
# Procedure, shortened: as §1
# GlcA(b1-3)GlcNAc = biological target: GlcA(b1-3)GlcNAc
# Procedure, shortened: as §1
# [2] = biological target: GlcA3S(b1-3)Gal(b1-4)GlcNAc(b1-2)Man
# Procedure, shortened: as §1
# [3] = biological target: GlcNAc(a1-4)Gal(b1-3)GlcNAc
# Procedure, shortened: as §1
# [4] = biological target: GlcNAc(a1-4)Gal(b1-4)GalNAc
# Procedure, shortened: as §1
# [5] = biological target: GlcNAc(a1-4)Gal(b1-4)GlcNAc
# Procedure, shortened: as §1
# [6] = biological target: GlcNAc(a1-4)Gal(b1-4)GlcNAc(b1-3)Gal(b1-4)Glc
# Procedure, shortened: as §1
# [7] = biological target: GlcNAc(a1-4)Gal(b1-4)GlcNAc(b1-3)Gal(b1-4)GlcNAc
# Procedure, shortened: as §1
# [8] = biological target: GlcNAc(a1-4)Gal(b1-4)GlcNAc(b1-3)Gal(b1-4)GlcNAc(b1-3)Gal(b1-4)GlcNAc
# Procedure, shortened: as §1
# [9] = biological target: GlcNAc(a1-4)Gal(b1-4)GlcNAc(b1-3)Gal(b1-4)[Fuc(a1-3)]GlcNAc(b1-3)Gal(b1-4)[Fuc(a1-3)]GlcNAc
# Procedure, shortened: as §1
# [10] = biological target: GlcNAc(b1-3)[GlcNAc(b1-6)]Gal(b1-4)GlcNAc
# Procedure, shortened: as §1
# [11] = biological target: GlcNAc(b1-6)Gal(b1-4)GlcNAc
# Procedure, shortened: as §1
# Kdn(a2-3)Gal(b1-3)GlcNAc = biological target: Kdn(a2-3)Gal(b1-3)GlcNAc
# Procedure, shortened: as §1
# [12] = biological target: Man(a1-2)Man(a1-3)[Man(a1-2)Man(a1-6)]Man(a1-6)[Man(a1-2)Man(a1-2)Man(a1-3)]Man(b1-4)GlcNAc(b1-4)GlcNAc
# Procedure, shortened: as §1
# [13] = biological target: Neu5Ac(a2-3)Gal(b1-3)GlcNAc(b1-2)[Neu5Ac(a2-3)Gal(b1-3)GlcNAc(b1-4)]Man(a1-6)[Neu5Ac(a2-3)Gal(b1-3)GlcNAc(b1-2)Man(a1-3)]Man(b1-4)GlcNAc(b1-4)GlcNAc
# Procedure, shortened: as §1
# [14] = biological target: Neu5Ac(a2-3)Gal(b1-3)[Fuc(a1-4)]GlcNAc(b1-3)Gal(b1-4)[Fuc(a1-3)]GlcNAc
# Procedure, shortened: as §1
# [15] = biological target: Neu5Ac(a2-3)Gal(b1-4)GlcNAc(b1-2)Man(a1-3)[Neu5Ac(a2-6)Gal(b1-4)GlcNAc(b1-2)Man(a1-6)]Man(b1-4)GlcNAc(b1-4)GlcNAc
# Procedure, shortened: as §1
# [16] = biological target: Neu5Ac(a2-3)Gal(b1-4)GlcNAc(b1-3)Gal(b1-4)GlcNAc(b1-3)GalNAc
# Procedure, shortened: as §1
# [17] = biological target: Neu5Ac(a2-3)Gal6S(b1-4)GlcNAc
# Procedure, shortened: as §1
# Neu5Ac(a2-6)Gal = biological target: Neu5Ac(a2-6)Gal
# Procedure, shortened: as §1
# [18] = biological target: Neu5Ac(a2-8)Neu5Ac(a2-3)[GalNAc(b1-4)]Gal(b1-4)Glc
# Procedure, shortened: as §1
# [19] = biological target: Neu5Gc(a2-3)Gal(b1-4)GlcNAc
# Procedure, shortened: as §1
# [20] = biological target: Neu5Gc(a2-6)Gal(b1-4)GlcNAc
# Procedure, shortened: as §1
# [21] = biological target: Neu5Gc(a2-8)Neu5Ac(a2-3)Gal(b1-4)GlcNAc
# Procedure, shortened: as §1
# [22] = biological target: Neu5Gc(a2-8)Neu5Gc(a2-3)Gal(b1-4)GlcNAc(b1-3)Gal(b1-4)GlcNAc
# Procedure, shortened: as §1
binder,measurement,setting,value
rEtpA (Escherichia coli) (protein) MNRIYKLKFDKRRNELVVVSEITTGVGNAKATGSVEGEKSPRRGVRAMALSLLSGMMIMAHPAMSANLPTGGQIVAGSGSIQTPSGNQMNIHQNSQNMVANWNSFDIGKGNTVQFDQPSSSAVALNRVVGGGESQIMGNLKANGQVFLVNPNGVLFGEGASVSTSGFVASTRDIKNDDFMNRRYTFSGGQKAGAAIVNQGELTTNAGGYIVLAADRVSNSGTIRTPGGKTVLAASERITLQLDNGGLMSVQVTGDVVNALVENRGLVSARDGQVYLTALGRGMLMNTVLNVSGVVEASGMHRQDGNIVLDGGDSGVVHLSGTLQADNASGQGGKVVVQGKNILLDKGSNITATGGQGGGEVYVGGGWQGKDSNIRNADKVVMQGGARIDVSATQQGNGGTAVLWSDSYTNFHGQISAKGGETGGNGGRVETSSHGNLQAFGTVSASAKKGKAGNWLLDSADITIVNGSNVSKTETTQSPPHTQFAPTAAGSAVSNTSINNRLNNGTSVTILTHRTRTGTAQGGNITVNAAINKSNGSDVNLTLQAGGNITVNNSITSTEGKLNVNLSGARTSNGSITISNNANITTNGGDITVGTTNTSNRVNISINNTTLNASNGNIQLTGTGTDSGILFAGNNRLTASNIALTGNSTSGNAINLTGTATLNATNNITLTGSSTSGNAINLKGNNTLTASNITLTGESTSGNAINLTDTTGTTTLNATNNITMQGTRVQIKHSNITAGNFALNATVAGSEISNTTLTATNNINLAAKTNSASSGVYLKDARITSTNGSITANGTATANGKATHLDGNVTLNASNGRIKLTGNGHGSASGILFAGNNRLTASNIALTGNSTSGNAINLTGTATLNATNDITLTGSSTSGNAINLTGTATLNATNNITLTGSSTSGNAINLKGNNTLTASNITLTGESTSGNAINLTDTTGTTTLNATNNITMQGTRVQIKHSNITAGNFALNATVAGSEISNTTLTATNNINLAAKTNSASSGVYLKDARITSTNGSITANGTATANGKATHLDGNVTLNASNGRIKLTGNGHGSASGILFAGNNRLTASNIALTGNSTSGNAINLTGTATLNATNDITLTGSSTSGNAINLTGTATLNATNNITLTGSSTSGNAINLKGNNTLTASNITLTGESTSGNAINLTDTTGTTTLNATNNITMQGTRVQIKHSNITAGNFALNATVAGSEISNTTLTATNNINLAAKTNSASSGVYLKDARITSTNGSITANGTATANGKATHLDGNVTLNASNGRIKLTGNGHGSASGILFAGNNRLTASNIALTGNSTSGNAINLTGTATLNATNDITLTGSSTSGNAINLTGTATLNATNNITLTGSSTSGNAINLKGNNTLTASNITLTGESTSGNAINLTDTTGTTTLNATNNITMQGTRVQIKHSNITAGNFALNATVAGSEISNTTLTATNNINLAAKTNSASSGVYLKDARITSTNGSITTNGTATANGKATHLDGNVTLNASNGRIKLTGNGHGSASGILFAGNNRLTASNIALTGNSTSGNAINLTGTATLNATNDITLTGSSTSGNAINLTGTATLNATNNITLTGSSTSGNAINLKGNNTLTASNITLTGESTSGNAINLTDTTGTTTLNATNNITMQGTRVQIKHSNITAGNFALNATVAGSEISNTTLTATNNINLAAKTNSASSGVYLKDARITSTNGSITANGTAPANDNATYLDGNVTLNASNGSIKLTGNGNGSTSGILFAGNNTLTASNITLTGNSEVYWQKLGPEQKLISEEDLNSAVDHHHHHH,glycan array binding signal (z-score),Gal3S6S(b1-4)GlcNAc,-0.028
same,glycan array binding signal (z-score),Gal6S(b1-4)GlcNAc6S,0.353
same,glycan array binding signal (z-score),[1],1.05
same,glycan array binding signal (z-score),GlcA(b1-3)GlcNAc,-0.337
same,glycan array binding signal (z-score),[2],-0.154
same,glycan array binding signal (z-score),[3],2.45
same,glycan array binding signal (z-score),[4],10.8
same,glycan array binding signal (z-score),[5],5.29
same,glycan array binding signal (z-score),[6],4.48
same,glycan array binding signal (z-score),[7],7.75
same,glycan array binding signal (z-score),[8],10.9
same,glycan array binding signal (z-score),[9],6.35
same,glycan array binding signal (z-score),[10],-0.354
same,glycan array binding signal (z-score),[11],-0.395
same,glycan array binding signal (z-score),Kdn(a2-3)Gal(b1-3)GlcNAc,0.581
same,glycan array binding signal (z-score),[12],-0.275
same,glycan array binding signal (z-score),[13],-0.163
same,glycan array binding signal (z-score),[14],-0.21
same,glycan array binding signal (z-score),[15],-0.305
same,glycan array binding signal (z-score),[16],-0.38
same,glycan array binding signal (z-score),[17],0.188
same,glycan array binding signal (z-score),Neu5Ac(a2-6)Gal,8.28
same,glycan array binding signal (z-score),[18],0.026
same,glycan array binding signal (z-score),[19],-0.194
same,glycan array binding signal (z-score),[20],0.192
same,glycan array binding signal (z-score),[21],-0.108
same,glycan array binding signal (z-score),[22],-0.353
